Calls of active or inactive are those of the source. The calls were made as follows: active = hit-call score of the fitted dose curve at least 0.9, where 1 is the maximum; inactive = score below 0.9.
Legend:
Conditions in all cases: mRNA level, 48 h; actives raise or lower the signal
[1] = read-out: Cytochrome P450 (CYP24A1), CYP24A1 (gene 1591); assay: LTEA_HepaRG_CYP24A1: Life Technologies and Expression Analysis (LTEA) Assay for Cytochrome P450 (CYP24A1) using HepaRG (AID 2283478)
Summary of the method: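 qRT-PCR read-out: CYP24A1 transcript levels normalized to three housekeeping genes, bidirectional curve fits against 0.5% DMSO baseline. Human HepaRG cells treated 48 h with chemicals at eight concentrations from 100 uM in half-log steps.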

[2] = read-out: Cytochrome P450 (CYP1A2), CYP1A2 (gene 1544); assay: LTEA_HepaRG_CYP1A2: Life Technologies and Expression Analysis (LTEA) Assay for Cytochrome P450 (CYP1A2) using HepaRG (AID 2283479)
Summary of the method: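 HepaRG, 48 h exposure, top 100 uM, half-log 8-pt, 0.5% DMSO vehicle, duplicates. Readout: TaqMan qRT-PCR of CYP1A2 mRNA, housekeeping-normalized (ACTB/GAPDH/POLR2A). Gain/loss fit relative to DMSO baseline.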

[3] = read-out: cysteine-aspartic acid protease (CASP8), CASP8 (gene 841); assay: LTEA_HepaRG_CASP8: Life Technologies and Expression Analysis (LTEA) Assay for cysteine-aspartic acid protease (CASP8) using HepaRG (AID 2283480)
Summary of the method: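 qRT-PCR readout of CASP8 mRNA, normalized to three housekeeping genes, after 48 h chemical exposure of HepaRG cells; 8-point half-log series, top 100 uM, 0.5% DMSO vehicle. Bidirectional curve fitting against DMSO baseline.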

[4] = read-out: Cytochrome P450 (CYP2B6), CYP2B6 (gene 1555); assay: LTEA_HepaRG_CYP2B6: Life Technologies and Expression Analysis (LTEA) Assay for Cytochrome P450 (CYP2B6) using HepaRG (AID 2283481)
Summary of the method: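 Read-out is CYP2B6 mRNA by TaqMan qRT-PCR, normalized to three housekeeping genes and fitted bidirectionally against 0.5% DMSO baseline. Human HepaRG cells received test chemicals for 48 h, top concentration 100 uM, half-log dilutions.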

CYP2C8 (gene 1558) = assay: LTEA_HepaRG_CYP2C8: Life Technologies and Expression Analysis (LTEA) Assay for CYP2C8 using HepaRG (AID 2283483)
Summary of the method: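 HepaRG (human liver line), 48 h chemical exposure, 8-pt half-log series from 100 uM, 0.5% DMSO vehicle. Readout: CYP2C8 transcript by qRT-PCR, housekeeping-normalized. Bidirectional fit vs DMSO baseline.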

CYP2C9 (gene 1559) = assay: LTEA_HepaRG_CYP2C9: Life Technologies and Expression Analysis (LTEA) Assay for CYP2C9 using HepaRG (AID 2283484)
Summary of the method: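 HepaRG, 48 h dosing, 8-pt half-log series, top 100 uM, 0.5% DMSO vehicle. Read-out: CYP2C9 transcript by TaqMan qRT-PCR, housekeeping-normalized (ACTB/GAPDH/POLR2A). Gain or loss fitted vs DMSO baseline.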

CYP2E1 (gene 1571) = assay: LTEA_HepaRG_CYP2E1: Life Technologies and Expression Analysis (LTEA) Assay for CYP2E1 using HepaRG (AID 2283485)
Summary of the method: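 CYP2E1 transcript was measured by TaqMan qRT-PCR in human HepaRG cultures after 48 h chemical exposure (top 100 uM, half-log steps, 0.5% DMSO vehicle). Housekeeping-gene normalization; gain or loss fitted relative to DMSO baseline.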

CYP4A11 (gene 1579) = assay: LTEA_HepaRG_CYP4A11: Life Technologies and Expression Analysis (LTEA) Assay for CYP4A11 using HepaRG (AID 2283486)
Summary of the method: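 CYP4A11 transcript levels were quantified by TaqMan qRT-PCR after HepaRG human liver cells were treated for 48 hours with test chemicals (top 100 uM, half-log dilutions, 0.5% DMSO). Gain or loss of signal was fitted relative to DMSO.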

[5] = read-out: Cytochrome P450 3A4 (Homo sapiens) (UniProt P08684); assay: LTEA_HepaRG_CYP3A4: Life Technologies and Expression Analysis (LTEA) Assay for CYP3A4 using HepaRG (AID 2283487)
Summary of the method: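 HepaRG, 48 h exposure, 8-pt CRC from 100 uM (half-log), 0.5% DMSO, duplicates; serum-free induction medium. Readout: CYP3A4 mRNA, qRT-PCR, ACTB/GAPDH/POLR2A normalization. Bidirectional fit vs DMSO.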

[6] = read-out: DNA damage-inducible transcript 3 (DDIT3), DDIT3 (gene 1649); assay: LTEA_HepaRG_DDIT3: Life Technologies and Expression Analysis (LTEA) Assay for DNA damage-inducible transcript 3 (DDIT3) using HepaRG (AID 2283488)
Summary of the method: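 qRT-PCR readout (Fluidigm TaqMan), housekeeping-normalized to ACTB, GAPDH, POLR2A. HepaRG cells, 48 h exposure, 8-point half-log series from 100 uM in 0.5% DMSO, duplicates. Gain or loss of signal fitted against DMSO baseline.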

[7] = read-out: Pro-epidermal growth factor (Homo sapiens) (UniProt P01133); assay: LTEA_HepaRG_EGF: Life Technologies and Expression Analysis (LTEA) Assay for Epidermal growth factor (EGF) using HepaRG (AID 2283489)
Summary of the method: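 qRT-PCR readout of EGF transcript after 48 h chemical exposure of HepaRG cells; eight concentrations from 100 uM down in half-log steps, duplicate wells, 0.5% DMSO vehicle. Bidirectional curve fitting against DMSO baseline.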

[8] = read-out: Early growth response protein 1 (EGR1) transcription factor, EGR1 (gene 1958); assay: LTEA_HepaRG_EGR1: Life Technologies and Expression Analysis (LTEA) Assay for Early growth response protein 1 (EGR1) transcription factor using HepaRG (AID 2283490)
Summary of the method: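 HepaRG, 48 h exposure, 8-pt half-log series from 100 uM, 0.5% DMSO vehicle; EGR1 transcript by TaqMan qRT-PCR (Fluidigm array), housekeeping-normalized; bidirectional fit relative to DMSO baseline.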

[9] = read-out: Ezrin (EZR), EZR (gene 7430); assay: LTEA_HepaRG_EZR: Life Technologies and Expression Analysis (LTEA) Assay for Ezrin (EZR) using HepaRG (AID 2283491)
Summary of the method: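 Read-out is EZR transcript level by qRT-PCR, normalized to three housekeeping genes and fitted bidirectionally against the DMSO control. Human HepaRG cells received test chemicals for 48 h at eight half-log concentrations up to 100 uM in 0.5% DMSO.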

[10] = read-out: Cytochrome P450 3A7 (Homo sapiens) (UniProt P24462); assay: LTEA_HepaRG_CYP3A7: Life Technologies and Expression Analysis (LTEA) Assay for CYP3A7 using HepaRG (AID 2283492)
Summary of the method: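 CYP3A7 transcript levels were read by TaqMan qRT-PCR on Fluidigm arrays after 48 h chemical exposure of human HepaRG cells, with housekeeping-gene normalisation. Eight half-log concentrations up to 100 uM in 0.5% DMSO were tested in duplicate.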

CYP3A5 (gene 1577) = assay: LTEA_HepaRG_CYP3A5: Life Technologies and Expression Analysis (LTEA) Assay for CYP3A5 using HepaRG (AID 2283493)
Summary of the method: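 qRT-PCR read-out: CYP3A5 transcript in HepaRG lysates, housekeeping-normalized (ACTB/GAPDH/POLR2A), fitted bidirectionally against 0.5% DMSO baseline. Exposure 48 h, eight half-log concentrations up to 100 uM, duplicates.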

[11] = read-out: Fatty Acid-Binding Protein 1 (FABP1), FABP1 (gene 2168); assay: LTEA_HepaRG_FABP1: Life Technologies and Expression Analysis (LTEA) Assay for Fatty Acid-Binding Protein 1 (FABP1) using HepaRG (AID 2283494)
Summary of the method: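 qRT-PCR readout of FABP1 transcript (normalized to three housekeeping genes) after 48 h chemical exposure of HepaRG cells; eight concentrations, half-log steps, max 100 uM, 0.5% DMSO vehicle; gain or loss fitted relative to DMSO baseline.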

[12] = read-out: Cytochrome P450 4A22 (Homo sapiens) (UniProt Q5TCH4); assay: LTEA_HepaRG_CYP4A22: Life Technologies and Expression Analysis (LTEA) Assay for Cytochrome P450 4A22 (CYP4A22) using HepaRG (AID 2283495)
Summary of the method: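 HepaRG, 48 h post-plating -> serum-free induction medium; dosed 48 h, duplicate, 8 conc. (100 uM top, half-log), 0.5% DMSO. Readout: CYP4A22 mRNA by qRT-PCR, ACTB/GAPDH/POLR2A normalization; gain/loss fit relative to DMSO.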

[13] = read-out: Cytochrome P450 7A1 (Homo sapiens) (UniProt P22680); assay: LTEA_HepaRG_CYP7A1: Life Technologies and Expression Analysis (LTEA) Assay for Cytochrome P450 7A1 (CYP7A1) using HepaRG (AID 2283496)
Summary of the method: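 Using 0.5% DMSO as vehicle and baseline, chemicals were tested in duplicate over an 8-point range from 100 uM on HepaRG cells for 48 h; qRT-PCR signals were normalised to ACTB, GAPDH and POLR2A.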

[14] = read-out: Glutathione S-Transferase (GSTA2), GSTA2 (gene 2939); assay: LTEA_HepaRG_GSTA2: Life Technologies and Expression Analysis (LTEA) Assay for Glutathione S-Transferase (GSTA2) using HepaRG (AID 2283497)
Summary of the method: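 qRT-PCR readout of GSTA2 transcript, normalized to three housekeeping genes, fitted bidirectionally against 0.5% DMSO baseline. Differentiated HepaRG cells received compound for 48 h at 8 concentrations (top 100 uM, half-log steps).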

[15] = read-out: Cytochrome P450 2C19 (Homo sapiens) (UniProt P33261); assay: LTEA_HepaRG_CYP2C19: Life Technologies and Expression Analysis (LTEA) Assay for CYP2C19 using HepaRG (AID 2283482)
Summary of the method: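 HepaRG, 48 h chemical exposure, 8-pt half-log series from 100 uM in 0.5% DMSO, duplicates. Readout: CYP2C19 mRNA by TaqMan qRT-PCR, housekeeping-normalized. Bidirectional fit vs DMSO baseline; phenobarbital 1mM as induction control.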

Measured: AC50

Chain of Cytochrome P450 2C19 (Homo sapiens) (P33261 whole entry, looked up): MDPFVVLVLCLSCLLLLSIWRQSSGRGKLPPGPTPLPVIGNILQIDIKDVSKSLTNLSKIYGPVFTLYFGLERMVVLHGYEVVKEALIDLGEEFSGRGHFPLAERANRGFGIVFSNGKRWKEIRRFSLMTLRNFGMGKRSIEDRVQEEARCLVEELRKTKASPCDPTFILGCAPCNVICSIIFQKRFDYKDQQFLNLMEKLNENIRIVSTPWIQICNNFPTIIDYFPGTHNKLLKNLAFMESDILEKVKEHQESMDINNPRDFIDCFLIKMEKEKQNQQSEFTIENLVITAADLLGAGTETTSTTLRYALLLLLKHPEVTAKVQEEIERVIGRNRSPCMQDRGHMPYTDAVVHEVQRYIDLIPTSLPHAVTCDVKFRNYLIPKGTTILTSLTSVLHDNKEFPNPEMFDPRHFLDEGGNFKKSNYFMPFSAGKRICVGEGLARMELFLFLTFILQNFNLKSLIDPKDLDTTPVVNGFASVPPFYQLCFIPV
Chain of Cytochrome P450 3A7 (Homo sapiens) (P24462 whole entry, looked up): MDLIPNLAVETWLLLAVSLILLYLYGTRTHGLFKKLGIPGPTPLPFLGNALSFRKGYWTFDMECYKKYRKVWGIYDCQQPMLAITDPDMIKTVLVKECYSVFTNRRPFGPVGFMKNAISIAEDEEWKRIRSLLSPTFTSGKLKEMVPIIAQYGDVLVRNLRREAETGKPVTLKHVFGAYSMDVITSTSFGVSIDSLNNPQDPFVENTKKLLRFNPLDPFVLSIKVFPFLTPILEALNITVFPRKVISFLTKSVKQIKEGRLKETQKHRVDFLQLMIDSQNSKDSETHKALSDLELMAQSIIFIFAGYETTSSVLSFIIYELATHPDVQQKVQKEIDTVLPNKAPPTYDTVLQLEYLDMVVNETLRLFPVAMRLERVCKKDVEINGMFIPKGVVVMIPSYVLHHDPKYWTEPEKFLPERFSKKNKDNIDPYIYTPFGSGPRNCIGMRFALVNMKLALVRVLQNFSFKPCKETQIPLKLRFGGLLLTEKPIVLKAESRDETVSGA
Chain of Cytochrome P450 3A4 (Homo sapiens) (P08684 whole entry, looked up): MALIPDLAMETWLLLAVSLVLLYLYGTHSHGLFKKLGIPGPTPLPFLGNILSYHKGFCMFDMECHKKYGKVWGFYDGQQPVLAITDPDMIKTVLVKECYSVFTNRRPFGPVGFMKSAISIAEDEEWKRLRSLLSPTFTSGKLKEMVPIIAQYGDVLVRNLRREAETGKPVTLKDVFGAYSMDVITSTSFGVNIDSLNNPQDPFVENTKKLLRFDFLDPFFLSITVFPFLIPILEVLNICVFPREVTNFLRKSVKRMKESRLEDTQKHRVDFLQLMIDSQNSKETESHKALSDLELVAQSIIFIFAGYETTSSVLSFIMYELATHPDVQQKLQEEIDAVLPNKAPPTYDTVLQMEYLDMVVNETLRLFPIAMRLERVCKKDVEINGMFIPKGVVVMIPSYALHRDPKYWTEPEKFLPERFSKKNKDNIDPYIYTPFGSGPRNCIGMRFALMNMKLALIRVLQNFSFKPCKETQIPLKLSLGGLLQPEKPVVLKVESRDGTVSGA

Cc1ccc(Cl)cc1
not listed: [15]
inactive: all other assays above

c1cc(-c2ccncc2)ccn1
active: [2] 50 µM | [10] 50 µM
not listed: CYP2C8 (gene 1558) | CYP2C9 (gene 1559) | [14]
inactive: all other assays above

COc1ccc(S(=O)(=O)N2C(=O)[C@@](c3ccccc3OC)(N3C[C@H](O)C[C@H]3C(=O)N(C)C)c3cc(Cl)ccc32)c(OC)c1
active: [2] 22.2 µM | [4] 28.9 µM | [15] 21.5 µM | CYP2C8 (gene 1558) 23 µM | CYP2E1 (gene 1571) 33.6 µM | CYP4A11 (gene 1579) 26.6 µM | [5] 32.9 µM | [6] 73.8 µM | [8] 81.1 µM | [9] 11.5 µM | [10] 30.4 µM | CYP3A5 (gene 1577) 13.2 µM | [11] 26.9 µM | [12] 15.8 µM | [13] 21 µM
inactive: [1] | [3] | [7]

O=c1[nH]cc(F)c(=O)[nH]1
active: [2] 51 µM | CYP2E1 (gene 1571) 51 µM | CYP4A11 (gene 1579) 51 µM | [8] 70.9 µM | [12] 35 µM | [13] 64.6 µM | [14] 78 µM
not listed: [15]
inactive: all other assays above

CC(=O)OCCOCCOCCOC(C)=O
not listed: CYP2C8 (gene 1558) | [14]
inactive: all other assays above

Cc1ccccc1Cl
not listed: CYP2C9 (gene 1559)
inactive: all other assays above

CCCCOC(=O)CCCCCCCCC(=O)OCCCC
inactive: all assays above

NC(=O)Cn1c(=O)cc(CCN2CCN(c3nccc4sccc34)CC2)c2ccc(F)cc21
active: CYP2E1 (gene 1571) 87.6 µM | CYP4A11 (gene 1579) 65.4 µM | [5] 5.56 µM | [6] 65.2 µM | [11] 12.3 µM | [12] 62.7 µM | [13] 21.5 µM | [14] 50 µM
not listed: CYP2C8 (gene 1558) | CYP2C9 (gene 1559)
inactive: all other assays above

C[Si]1(C)O[Si](C)(C)O[Si](C)(C)O[Si](C)(C)O1
not listed: [15]
inactive: all other assays above

COCCOCCOC
active: [1] 0.388 µM | [2] 0.95 µM | [3] 1.57 µM | [4] 0.993 µM | [6] 1.38 µM | [7] 1.09 µM
not listed: CYP2C8 (gene 1558) | CYP2C9 (gene 1559) | [14]
inactive: all other assays above

COC(=O)c1ccc(O)cc1
not listed: CYP2C9 (gene 1559) | [14]
inactive: all other assays above

CCCCCCCCCCC
inactive: all assays above

O=C(O)CCCCC(=O)O
not listed: CYP2C8 (gene 1558)
inactive: all other assays above

Reference: PubChem BioAssay (EPA / NIEHS)
